Measured values from PubChem BioAssay AID1159580 (chemical genetic matrix, 2015).
Out of some 5,500 compounds screened, about 2,000 (36%) were called active. About 18% were inconclusive and are not listed. Rule as the data show it: active = normalized growth mostly below about 0.91 (no sharp cut-off); inconclusive = no clear call, values can overlap the other calls; inactive = mostly above about 0.92. This is one part of the list.

Assay: chemical genetic growth profiling, strain panel (AID 1159580);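 also: tested at 20 µM; growth read once vehicle control cultures reached saturation at 30 °C; 1 = growth at the plate median or of vehicle wells; lower values mean less growth of the strain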
Details: S. cerevisiae deletion strains, growth OD

Measured: normalized growth

NC(=O)c1ccc(OCC(O)CN2CC=C(c3ccc(F)cc3)CC2)cc1 (stereo not given)
inactive: locus YAL040C, strain CLN3, active compounds read low 1.06 | locus YCL061C, strain MRC1 (second series), active compounds read low 0.982 | locus YDR150W, strain NUM1, active compounds read low 1.01 | locus YDR363W, strain ESC2, active compounds read low 0.964 | locus YER002W, strain NOP16, active compounds read low 1.01 | locus YMR263W, strain SAP30, active compounds read low 0.98 | locus YMR307W, strain GAS1, active compounds read low 0.998 | locus YNL128W, strain TEP1, active compounds read low 1.01 | locus YNL175C, strain NOP13, active compounds read low 1.03 | locus YNL197C, strain WHI3, active compounds read low 1 | locus YNL224C, strain SQS1, active compounds read low 1.01 | locus YNL322C, strain KRE1, active compounds read low 0.962 | locus YOR083W, strain WHI5 (second series), active compounds read low 1 | locus YPL055C, strain LGE1, active compounds read low 0.98

COc1ccc(N=C2SCC(c3ccc(C)cc3)=NN2CCO)cc1
inactive: locus YAR019C, strain CDC15, active compounds read low 0.975 | locus YBL105C, strain PKC1, active compounds read low 0.985 | locus YBR135W, strain CKS1, active compounds read low 0.979 | locus YBR136W, strain MEC1, active compounds read low 0.972 | locus YBR160W, strain CDC28, active compounds read low 0.982 | locus YDL017W, strain CDC7, active compounds read low 0.982 | locus YDL028C, strain MPS1, active compounds read low 0.971 | locus YDL101C, strain DUN1, active compounds read low 0.982 | locus YDL108W, strain KIN28, active compounds read low 0.981 | locus YDL132W, strain cdc53, active compounds read low 0.98 | locus YDL214C, strain PRR2, active compounds read low 0.975 | locus YDR052C, strain DBF4, active compounds read low 0.988 | locus YDR054C, strain cdc34, active compounds read low 0.979 | locus YDR226W, strain ADK1, active compounds read low 0.981 | locus YDR477W, strain SNF1, active compounds read low 0.958 | locus YER123W, strain YCK3, active compounds read low 0.943 | locus YER133W, strain GLC7, active compounds read low 0.971 | locus YFL009W, strain cdc4, active compounds read low 0.972 | locus YFL029C, strain CAK1, active compounds read low 0.964 | locus YFR003C, strain YPI1, active compounds read low 0.98 | locus YFR019W, strain FAB1, active compounds read low 0.985 | locus YFR028C, strain CDC14, active compounds read low 0.972 | locus YGR040W, strain KSS1, active compounds read low 0.961 | locus YGR052W, strain FMP48, active compounds read low 1.01 | locus YGR092W, strain DBF2, active compounds read low 0.947 | locus YHR030C, strain SLT2, active compounds read low 0.95 | locus YHR079C, strain IRE1, active compounds read low 0.968 | locus YHR082C, strain KSP1, active compounds read low 0.991 | locus YHR205W, strain SCH9, active compounds read low 0.987 | locus YIL147C, strain SLN1, active compounds read low 0.977 | locus YJL095W, strain BCK1, active compounds read low 0.973 | locus YJL128C, strain PBS2, active compounds read low 0.955 | locus YJL157C, strain FAR1, active compounds read low 0.979 | locus YJR016C, strain ILV3, active compounds read low 0.979 | locus YJR066W, strain TOR1 (second series), active compounds read low 0.925 | locus YJR066W, strain TOR1, active compounds read low 0.962 | locus YKL048C, strain ELM1, active compounds read low 0.997 | locus YKL067W, strain YNK1, active compounds read low 0.971 | locus YKL101W, strain HSL1, active compounds read low 0.976 | locus YKL193C, strain SDS22, active compounds read low 0.975 | locus YKL203C, strain TOR2, active compounds read low 1.02 | locus YLR113W, strain HOG1, active compounds read low 0.915 | locus YLR133W, strain CKI1, active compounds read low 0.976 | locus YLR403W, strain SFP1, active compounds read low 0.976 | locus YML070W, strain DAK1, active compounds read low 0.956 | locus YMR001C, strain CDC5, active compounds read low 0.984 | locus YMR205C, strain PFK2 (second series), active compounds read low 0.971 | locus YMR277W, strain FCP1, active compounds read low 0.978 | locus YNL006W, strain LST8, active compounds read low 0.986 | locus YNL020C, strain ARK1, active compounds read low 0.983 | locus YNL161W, strain CBK1, active compounds read low 0.978 | locus YNL183C, strain NPR1, active compounds read low 0.941 | locus YNL207W, strain RIO2, active compounds read low 0.978 | locus YNL222W, strain SSU72, active compounds read low 0.972 | locus YNL307C, strain MCK1 (second series), active compounds read low 0.98 | locus YOL078W, strain AVO1, active compounds read low 0.977 | locus YOL136C, strain PFK27, active compounds read low 0.96 | locus YOR061W, strain CKA2, active compounds read low 0.983 | locus YOR119C, strain RIO1, active compounds read low 0.999 | locus YOR231W, strain MKK1, active compounds read low 0.963 | locus YOR329C, strain SCD5, active compounds read low 0.983 | locus YPL031C, strain PHO85, active compounds read low 0.969 | locus YPL153C, strain RAD53, active compounds read low 0.97 | locus YPL204W, strain HRR25, active compounds read low 0.961 | locus YPL209C, strain IPL1, active compounds read low 0.977 | locus YPL256C, strain CLN2, active compounds read low 0.946 | locus YPR025C, strain CCL1, active compounds read low 0.985 | locus YPR106W, strain ISR1, active compounds read low 0.979 | locus YPR111W, strain DBF20, active compounds read low 0.968 | strain NNK1, active compounds read low 0.983 | strain TSCII, active compounds read low 0.982
